# Assay results reported in the supplement of paper PMC8728848.
# Shown is part of a subset that was picked to be rich in the strongest signals.
# B1: LgFlo1 (Saccharomyces pastorianus), B3IUA8 (protein)
# chain: SGSTQACLPVGSRKNGMNVNFYKYSLQDSTTYSDPQYMAYKYSDTKKLGSVSGQTHLSIYYGPNTAFWNTASWSSDLFGFYTTPTNVTVEMTGYFLPPQTGSYTFKFATVDDSAILSVGGSIAFECCAQEQPPITSTDFTINGIKPWDAATPTDIKGSTYMYAGYYYPIKIVYSNAKALARLPVSVVLPDGTEVNDDFEGYVYSFDDDLSQSNCTIPDPSKHTTS
# Assays:
# Test in all cases: glycan array binding signal (z-score within array); higher = stronger binding
# Settings in all cases: glycan notation: IUPAC condensed, linker removed
# [1] = target: Fuc(a1-2)Gal(b1-3)GlcNAc(b1-2)Man(a1-3)[Fuc(a1-2)Gal(b1-3)GlcNAc(b1-2)Man(a1-6)]Man(b1-4)GlcNAc(b1-4)GlcNAc
# Procedure, shortened: (§1)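 Negative Z-scores can be read as non-binding. The Z-score is calculated within each array and then averaged across arrays of one protein sequence at different concentrations or buffers and across linkers. Arrays, 3228 in all, were curated from the Consortium for Functional Glycomics database and kept only where the protein sequence was available.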
# [2] = target: Fuc(a1-2)Gal(b1-3)GlcNAc(b1-2)Man(a1-3)[Fuc(a1-2)Gal(b1-3)GlcNAc(b1-2)Man(a1-6)]Man(b1-4)GlcNAc(b1-4)[Fuc(a1-6)]GlcNAc
# Procedure, shortened: as §1
# [3] = target: Fuc(a1-2)Gal(b1-4)Fuc(a1-3)]GlcNAc(b1-2)Man(a1-3)[Fuc(a1-2)Gal(b1-4)[Fuc(a1-3)]GlcNAc(b1-2)Man(a1-6)]Man(b1-4)GlcNAc(b1-4)GlcNAc
# Procedure, shortened: as §1
# [4] = target: Fuc(a1-2)Gal(b1-4)Glc
# Procedure, shortened: as §1
# [5] = target: Fuc(a1-2)Gal(b1-4)GlcNAc(b1-2)Man(a1-3)[Fuc(a1-2)Gal(b1-4)GlcNAc(b1-2)Man(a1-6)]Man(b1-4)GlcNAc(b1-4)[Fuc(a1-6)]GlcNAc
# Procedure, shortened: as §1
# [6] = target: Fuc(a1-2)[Gal(a1-3)]Gal(b1-3)GlcNAc(b1-3)GalNAc
# Procedure, shortened: as §1
# [7] = target: Fuc(a1-2)[Gal(a1-3)]Gal(b1-4)GlcNAc(b1-2)Man(a1-3)[Fuc(a1-2)[Gal(a1-3)]Gal(b1-4)GlcNAc(b1-2)Man(a1-6)]Man(b1-4)GlcNAc(b1-4)[Fuc(a1-6)]GlcNAc
# Procedure, shortened: as §1
# [8] = target: Fuc(a1-2)[Gal(a1-3)]Gal(b1-4)GlcNAc(b1-3)[Fuc(a1-2)[Gal(a1-3)]Gal(b1-4)GlcNAc(b1-6)]GalNAc
# Procedure, shortened: as §1
# [9] = target: Fuc(a1-2)[GalNAc(a1-3)]Gal(b1-4)GlcNAc(b1-3)Gal(b1-4)GlcNAc
# Procedure, shortened: as §1
# [10] = target: Fuc(a1-2)[GalNAc(a1-3)]Gal(b1-4)GlcNAc(b1-3)[Fuc(a1-2)[GalNAc(a1-3)]Gal(b1-4)GlcNAc(b1-6)]GalNAc
# Procedure, shortened: as §1
# [11] = target: Fuc(a1-2)[GalNAc(a1-3)]Gal(b1-4)GlcNAc(b1-6)GalNAc
# Procedure, shortened: as §1
# [12] = target: Fuc(a1-2)[GalNAc(a1-3)]Gal(b1-4)[Fuc(a1-3)]GlcNAc
# Procedure, shortened: as §1
# [13] = target: Fuc(a1-3)[Gal(b1-4)]GlcNAc
# Procedure, shortened: as §1
# [14] = target: Fuc(a1-3)[Gal3S(b1-4)]GlcNAc6S
# Procedure, shortened: as §1
# [15] = target: Gal(a1-3)Gal(b1-3)GlcNAc
# Procedure, shortened: as §1
# [16] = target: Gal(a1-3)Gal(b1-3)GlcNAc(b1-2)Man(a1-3)[Gal(a1-3)Gal(b1-3)GlcNAc(b1-2)Man(a1-6)]Man(b1-4)GlcNAc(b1-4)GlcNAc
# Procedure, shortened: as §1
# [17] = target: Gal(a1-3)Gal(b1-4)GlcNAc(b1-3)GalNAc
# Procedure, shortened: as §1
# [18] = target: Gal(a1-3)GalNAc
# Procedure, shortened: as §1
# [19] = target: Gal(a1-4)Gal(b1-3)GlcNAc(b1-2)Man(a1-3)[Gal(a1-4)Gal(b1-3)GlcNAc(b1-2)Man(a1-6)]Man(b1-4)GlcNAc(b1-4)GlcNAc
# Procedure, shortened: as §1
# [20] = target: Gal(b1-3)GlcNAc(b1-2)Man(a1-3)[GlcNAc(b1-4)][Gal(b1-3)GlcNAc(b1-2)Man(a1-6)]Man(b1-4)GlcNAc(b1-4)GlcNAc
# Procedure, shortened: as §1
# [21] = target: Gal(b1-3)GlcNAc(b1-3)Gal(b1-4)GlcNAc(b1-2)Man(a1-3)[Gal(b1-3)GlcNAc(b1-3)Gal(b1-4)GlcNAc(b1-2)Man(a1-6)]Man(b1-4)GlcNAc(b1-4)GlcNAc
# Procedure, shortened: as §1
# [22] = target: Gal(b1-4)GlcNAc(b1-2)Man(a1-3)[GlcNAc(b1-4)][Gal(b1-4)GlcNAc(b1-2)Man(a1-6)]Man(b1-4)GlcNAc(b1-4)GlcNAc
# Procedure, shortened: as §1
# [23] = target: Gal(b1-4)GlcNAc(b1-2)[Gal(b1-4)GlcNAc(b1-6)]Man(a1-6)[Gal(b1-4)GlcNAc(b1-2)Man(a1-3)]Man(b1-4)GlcNAc(b1-4)GlcNAc
# Procedure, shortened: as §1
# [24] = target: Gal(b1-4)GlcNAc(b1-3)Gal(b1-4)GlcNAc
# Procedure, shortened: as §1
# [25] = target: Gal6S(b1-4)GlcNAc
# Procedure, shortened: as §1
# [26] = target: GlcNAc(b1-3)Gal
# Procedure, shortened: as §1
# [27] = target: GlcNAc(b1-4)GlcNAc
# Procedure, shortened: as §1
# [28] = target: GlcNAc6S(b1-3)Gal(b1-4)GlcNAc
# Procedure, shortened: as §1
# [29] = target: Neu5Ac(a2-3)Gal(b1-3)GalNAc
# Procedure, shortened: as §1
# [30] = target: Neu5Ac(a2-3)Gal(b1-3)GalNAc(b1-3)Gal(a1-4)Gal(b1-4)Glc
# Procedure, shortened: as §1
# [31] = target: Neu5Ac(a2-3)Gal(b1-3)GlcNAc(b1-2)Man(a1-3)[GlcNAc(b1-4)][Neu5Ac(a2-3)Gal(b1-3)GlcNAc(b1-2)Man(a1-6)]Man(b1-4)GlcNAc(b1-4)GlcNAc
# Procedure, shortened: as §1
# [32] = target: Neu5Ac(a2-3)Gal(b1-3)[Fuc(a1-4)]GlcNAc
# Procedure, shortened: as §1
# [33] = target: Neu5Ac(a2-3)Gal(b1-4)Glc
# Procedure, shortened: as §1
# [34] = target: Neu5Ac(a2-3)Gal6S(b1-4)GlcNAc
# Procedure, shortened: as §1
# [35] = target: Neu5Ac(a2-3)Gal6S(b1-4)[Fuc(a1-3)]GlcNAc
# Procedure, shortened: as §1
# [36] = target: Neu5Ac(a2-3)[Neu5Ac(a2-6)]GalNAc
# Procedure, shortened: as §1
# [37] = target: Neu5Ac(a2-6)Gal(b1-4)GlcNAc(b1-2)Man(a1-3)[GlcNAc(b1-4)][Neu5Ac(a2-6)Gal(b1-4)GlcNAc(b1-2)Man(a1-6)]Man(b1-4)GlcNAc(b1-4)GlcNAc
# Procedure, shortened: as §1
# [38] = target: Neu5Ac(a2-6)Gal(b1-4)GlcNAc(b1-2)Man(a1-6)[Gal(b1-4)GlcNAc(b1-2)Man(a1-3)]Man(b1-4)GlcNAc(b1-4)GlcNAc
# Procedure, shortened: as §1
# [39] = target: Neu5Ac(b2-6)Gal(b1-4)GlcNAc
# Procedure, shortened: as §1
binder,measurement,setting,value
B1,glycan array binding signal (z-score),[1],2.1
same,glycan array binding signal (z-score),[2],3.52
same,glycan array binding signal (z-score),[3],4.98
same,glycan array binding signal (z-score),[4],-0.137
same,glycan array binding signal (z-score),[5],0.313
same,glycan array binding signal (z-score),[6],11.9
same,glycan array binding signal (z-score),[7],11.9
same,glycan array binding signal (z-score),[8],2.44
same,glycan array binding signal (z-score),[9],-0.328
same,glycan array binding signal (z-score),[10],1.81
same,glycan array binding signal (z-score),[11],-0.114
same,glycan array binding signal (z-score),[12],0.711
same,glycan array binding signal (z-score),[13],0.072
same,glycan array binding signal (z-score),[14],0.042
same,glycan array binding signal (z-score),[15],2.47
same,glycan array binding signal (z-score),[16],0.576
same,glycan array binding signal (z-score),[17],-0.146
same,glycan array binding signal (z-score),[18],-0.152
same,glycan array binding signal (z-score),[19],1.89
same,glycan array binding signal (z-score),[20],0.784
same,glycan array binding signal (z-score),[21],-0.078
same,glycan array binding signal (z-score),[22],-0.121
same,glycan array binding signal (z-score),[23],0.549
same,glycan array binding signal (z-score),[24],-0.291
same,glycan array binding signal (z-score),[25],-0.114
same,glycan array binding signal (z-score),[26],-0.087
same,glycan array binding signal (z-score),[27],-0.042
same,glycan array binding signal (z-score),[28],-0.317
same,glycan array binding signal (z-score),[29],5.83
same,glycan array binding signal (z-score),[30],-0.329
same,glycan array binding signal (z-score),[31],-0.135
same,glycan array binding signal (z-score),[32],-0.245
same,glycan array binding signal (z-score),[33],1.97
same,glycan array binding signal (z-score),[34],-0.229
same,glycan array binding signal (z-score),[35],-0.151
same,glycan array binding signal (z-score),[36],-0.356
same,glycan array binding signal (z-score),[37],-0.203
same,glycan array binding signal (z-score),[38],-0.38
same,glycan array binding signal (z-score),[39],-0.214
